According to the supplement of paper PMC11732987, “Enantioselective OTUD7B fragment discovery through chemoproteomics screening and high-throughput optimisation” (Communications Chemistry, 2025):

How the values were obtained:
Assay in all cases: log2 ratio of Biotin-Ahx-Ub-VS probe labelling (fragment/DMSO); higher = less target engagement (more negative = stronger competition), active = hit call of the paper (q ≤ 0.05, log2 ratio ≤ -1)
Conditions in all cases: compound concentration: 200 uM; treatment time: 3 h
[1] = biological target: USP34 (UniProt Q70CQ2)
Sequence of USP34 (Q70CQ2 whole entry, the tested form may be a part): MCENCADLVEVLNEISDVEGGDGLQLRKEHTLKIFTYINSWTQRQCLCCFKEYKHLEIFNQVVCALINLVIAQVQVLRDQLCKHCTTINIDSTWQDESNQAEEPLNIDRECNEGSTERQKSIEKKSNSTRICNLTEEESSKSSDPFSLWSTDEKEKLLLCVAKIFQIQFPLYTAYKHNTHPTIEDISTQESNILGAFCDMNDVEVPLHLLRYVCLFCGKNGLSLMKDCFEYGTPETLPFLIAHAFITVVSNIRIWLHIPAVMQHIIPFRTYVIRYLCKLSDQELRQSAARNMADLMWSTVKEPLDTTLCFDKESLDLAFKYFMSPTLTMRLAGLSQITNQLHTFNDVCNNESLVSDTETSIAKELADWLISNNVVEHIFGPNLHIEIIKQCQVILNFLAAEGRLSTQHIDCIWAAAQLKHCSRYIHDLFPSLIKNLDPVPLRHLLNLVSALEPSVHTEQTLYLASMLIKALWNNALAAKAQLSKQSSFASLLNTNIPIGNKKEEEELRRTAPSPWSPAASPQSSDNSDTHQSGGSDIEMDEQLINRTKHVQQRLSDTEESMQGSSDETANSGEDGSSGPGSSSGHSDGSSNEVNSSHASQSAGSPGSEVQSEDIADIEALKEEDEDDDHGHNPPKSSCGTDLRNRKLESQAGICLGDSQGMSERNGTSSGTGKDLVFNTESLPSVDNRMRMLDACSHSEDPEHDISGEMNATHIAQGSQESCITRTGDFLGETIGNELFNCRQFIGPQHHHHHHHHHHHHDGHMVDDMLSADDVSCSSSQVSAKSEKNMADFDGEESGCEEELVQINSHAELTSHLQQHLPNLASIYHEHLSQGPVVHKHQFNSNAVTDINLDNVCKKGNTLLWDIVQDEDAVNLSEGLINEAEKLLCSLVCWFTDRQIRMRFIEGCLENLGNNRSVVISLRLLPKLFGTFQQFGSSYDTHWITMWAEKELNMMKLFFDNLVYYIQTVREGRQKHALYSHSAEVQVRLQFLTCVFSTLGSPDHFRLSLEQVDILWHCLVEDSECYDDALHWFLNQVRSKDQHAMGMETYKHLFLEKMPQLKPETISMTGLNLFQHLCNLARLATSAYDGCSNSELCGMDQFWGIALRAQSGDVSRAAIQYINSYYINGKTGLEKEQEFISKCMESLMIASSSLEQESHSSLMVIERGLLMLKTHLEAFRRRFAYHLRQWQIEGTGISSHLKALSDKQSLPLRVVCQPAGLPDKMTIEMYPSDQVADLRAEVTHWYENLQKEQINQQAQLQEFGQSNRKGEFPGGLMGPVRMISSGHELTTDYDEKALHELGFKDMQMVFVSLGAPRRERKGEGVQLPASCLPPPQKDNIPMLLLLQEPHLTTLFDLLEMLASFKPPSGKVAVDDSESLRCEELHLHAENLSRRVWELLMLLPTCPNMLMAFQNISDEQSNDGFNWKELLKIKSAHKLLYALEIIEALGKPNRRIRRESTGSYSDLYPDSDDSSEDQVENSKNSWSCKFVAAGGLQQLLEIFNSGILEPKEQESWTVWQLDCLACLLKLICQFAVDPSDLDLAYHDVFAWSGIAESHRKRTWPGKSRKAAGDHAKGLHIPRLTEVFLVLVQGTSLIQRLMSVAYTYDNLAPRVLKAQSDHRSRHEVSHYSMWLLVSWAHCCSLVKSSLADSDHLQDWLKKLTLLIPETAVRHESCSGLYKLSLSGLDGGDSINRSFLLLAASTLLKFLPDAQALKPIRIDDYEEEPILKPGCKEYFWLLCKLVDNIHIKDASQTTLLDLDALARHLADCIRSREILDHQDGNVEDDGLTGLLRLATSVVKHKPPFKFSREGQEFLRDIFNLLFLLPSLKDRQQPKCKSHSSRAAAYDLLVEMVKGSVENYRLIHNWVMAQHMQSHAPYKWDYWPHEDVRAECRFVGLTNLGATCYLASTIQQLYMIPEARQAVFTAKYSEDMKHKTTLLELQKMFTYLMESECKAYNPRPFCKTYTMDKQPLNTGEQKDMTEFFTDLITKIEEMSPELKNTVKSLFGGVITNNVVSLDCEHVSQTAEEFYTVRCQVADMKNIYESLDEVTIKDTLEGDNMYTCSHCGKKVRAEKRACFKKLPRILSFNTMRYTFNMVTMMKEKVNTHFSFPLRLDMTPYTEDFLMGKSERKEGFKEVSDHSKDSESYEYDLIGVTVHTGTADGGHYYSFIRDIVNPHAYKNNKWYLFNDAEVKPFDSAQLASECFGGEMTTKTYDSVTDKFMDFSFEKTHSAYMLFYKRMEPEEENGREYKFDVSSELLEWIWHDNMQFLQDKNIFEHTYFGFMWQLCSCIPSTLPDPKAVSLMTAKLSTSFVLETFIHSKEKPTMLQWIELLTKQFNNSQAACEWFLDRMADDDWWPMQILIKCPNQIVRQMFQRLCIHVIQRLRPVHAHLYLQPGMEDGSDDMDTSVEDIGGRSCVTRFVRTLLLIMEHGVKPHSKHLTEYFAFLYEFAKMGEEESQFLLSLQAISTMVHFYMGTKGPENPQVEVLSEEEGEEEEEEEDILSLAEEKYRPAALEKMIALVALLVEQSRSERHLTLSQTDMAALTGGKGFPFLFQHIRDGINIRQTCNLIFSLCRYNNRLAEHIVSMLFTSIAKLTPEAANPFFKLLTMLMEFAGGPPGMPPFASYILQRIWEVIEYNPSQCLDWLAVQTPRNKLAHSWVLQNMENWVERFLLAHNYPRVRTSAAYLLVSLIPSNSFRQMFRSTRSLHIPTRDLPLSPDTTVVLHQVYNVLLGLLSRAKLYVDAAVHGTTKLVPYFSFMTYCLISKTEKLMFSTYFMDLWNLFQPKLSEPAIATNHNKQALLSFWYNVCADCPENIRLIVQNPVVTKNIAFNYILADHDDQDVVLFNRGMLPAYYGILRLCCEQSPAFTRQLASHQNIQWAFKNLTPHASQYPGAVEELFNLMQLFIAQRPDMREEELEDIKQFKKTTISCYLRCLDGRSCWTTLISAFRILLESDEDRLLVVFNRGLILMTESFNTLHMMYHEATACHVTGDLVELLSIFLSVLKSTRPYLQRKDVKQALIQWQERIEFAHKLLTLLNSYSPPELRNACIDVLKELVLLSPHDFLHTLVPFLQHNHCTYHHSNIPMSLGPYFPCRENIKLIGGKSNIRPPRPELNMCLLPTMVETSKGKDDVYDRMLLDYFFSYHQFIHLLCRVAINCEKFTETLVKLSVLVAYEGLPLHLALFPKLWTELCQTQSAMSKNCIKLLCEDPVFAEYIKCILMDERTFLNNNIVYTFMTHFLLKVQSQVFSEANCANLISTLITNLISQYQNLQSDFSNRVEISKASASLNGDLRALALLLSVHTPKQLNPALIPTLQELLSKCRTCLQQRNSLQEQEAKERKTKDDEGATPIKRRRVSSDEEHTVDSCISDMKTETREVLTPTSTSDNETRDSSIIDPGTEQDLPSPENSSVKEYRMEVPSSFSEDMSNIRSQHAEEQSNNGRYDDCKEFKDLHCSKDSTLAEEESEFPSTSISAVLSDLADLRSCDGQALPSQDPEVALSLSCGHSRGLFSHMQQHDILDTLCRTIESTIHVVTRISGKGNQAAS
Summary of the method: (§1)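 Triplicate samples of HEK293T lysate, 495 µg each, received fragment at 200 µM or vehicle for 3 h, followed by Biotin-Ahx-Ub-VS (0.5 µM final) for 1 h. After NeutrAvidin enrichment of labelled DUBs and LysC/trypsin digestion, peptides were run by diaPASEF LC-MS/MS. The values are average log2 fragment/vehicle ratios from global-median-normalised Spectronaut label-free quantities, tested by unpaired t-test on proteins having ≥2 unique peptides.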

[2] = biological target: T1, USP36 (UniProt Q9P275)
T1 sequence (whole entry): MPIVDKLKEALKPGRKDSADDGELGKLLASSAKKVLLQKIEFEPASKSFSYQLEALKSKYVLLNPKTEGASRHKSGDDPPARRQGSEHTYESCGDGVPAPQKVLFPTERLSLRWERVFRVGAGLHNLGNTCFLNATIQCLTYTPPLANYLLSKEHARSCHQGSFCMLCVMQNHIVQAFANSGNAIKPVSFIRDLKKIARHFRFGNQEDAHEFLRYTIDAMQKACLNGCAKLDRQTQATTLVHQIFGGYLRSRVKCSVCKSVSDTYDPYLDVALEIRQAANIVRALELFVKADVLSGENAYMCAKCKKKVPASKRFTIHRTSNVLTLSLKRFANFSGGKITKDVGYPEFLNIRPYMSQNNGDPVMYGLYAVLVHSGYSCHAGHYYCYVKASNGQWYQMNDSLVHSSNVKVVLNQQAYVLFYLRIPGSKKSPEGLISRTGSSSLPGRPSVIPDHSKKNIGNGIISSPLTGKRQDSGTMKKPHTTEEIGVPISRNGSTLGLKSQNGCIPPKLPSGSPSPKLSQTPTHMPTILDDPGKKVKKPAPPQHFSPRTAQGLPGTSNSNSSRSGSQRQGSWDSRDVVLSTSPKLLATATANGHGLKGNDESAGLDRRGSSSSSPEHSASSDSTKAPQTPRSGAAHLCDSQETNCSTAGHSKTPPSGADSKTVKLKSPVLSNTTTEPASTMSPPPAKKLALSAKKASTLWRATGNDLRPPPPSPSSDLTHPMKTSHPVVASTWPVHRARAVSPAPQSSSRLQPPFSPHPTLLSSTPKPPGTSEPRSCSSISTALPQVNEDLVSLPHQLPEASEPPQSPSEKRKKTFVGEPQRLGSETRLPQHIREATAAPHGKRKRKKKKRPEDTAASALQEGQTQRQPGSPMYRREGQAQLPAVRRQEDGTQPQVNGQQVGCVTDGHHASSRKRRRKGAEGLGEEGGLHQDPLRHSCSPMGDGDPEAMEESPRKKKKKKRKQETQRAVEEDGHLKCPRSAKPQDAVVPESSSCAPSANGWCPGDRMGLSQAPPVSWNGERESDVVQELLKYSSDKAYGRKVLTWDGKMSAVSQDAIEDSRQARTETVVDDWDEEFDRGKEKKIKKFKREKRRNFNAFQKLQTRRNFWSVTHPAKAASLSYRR
Summary of the method: as §1

[3] = biological target: T2, USP38 (UniProt Q8NB14)
T2 sequence (whole entry): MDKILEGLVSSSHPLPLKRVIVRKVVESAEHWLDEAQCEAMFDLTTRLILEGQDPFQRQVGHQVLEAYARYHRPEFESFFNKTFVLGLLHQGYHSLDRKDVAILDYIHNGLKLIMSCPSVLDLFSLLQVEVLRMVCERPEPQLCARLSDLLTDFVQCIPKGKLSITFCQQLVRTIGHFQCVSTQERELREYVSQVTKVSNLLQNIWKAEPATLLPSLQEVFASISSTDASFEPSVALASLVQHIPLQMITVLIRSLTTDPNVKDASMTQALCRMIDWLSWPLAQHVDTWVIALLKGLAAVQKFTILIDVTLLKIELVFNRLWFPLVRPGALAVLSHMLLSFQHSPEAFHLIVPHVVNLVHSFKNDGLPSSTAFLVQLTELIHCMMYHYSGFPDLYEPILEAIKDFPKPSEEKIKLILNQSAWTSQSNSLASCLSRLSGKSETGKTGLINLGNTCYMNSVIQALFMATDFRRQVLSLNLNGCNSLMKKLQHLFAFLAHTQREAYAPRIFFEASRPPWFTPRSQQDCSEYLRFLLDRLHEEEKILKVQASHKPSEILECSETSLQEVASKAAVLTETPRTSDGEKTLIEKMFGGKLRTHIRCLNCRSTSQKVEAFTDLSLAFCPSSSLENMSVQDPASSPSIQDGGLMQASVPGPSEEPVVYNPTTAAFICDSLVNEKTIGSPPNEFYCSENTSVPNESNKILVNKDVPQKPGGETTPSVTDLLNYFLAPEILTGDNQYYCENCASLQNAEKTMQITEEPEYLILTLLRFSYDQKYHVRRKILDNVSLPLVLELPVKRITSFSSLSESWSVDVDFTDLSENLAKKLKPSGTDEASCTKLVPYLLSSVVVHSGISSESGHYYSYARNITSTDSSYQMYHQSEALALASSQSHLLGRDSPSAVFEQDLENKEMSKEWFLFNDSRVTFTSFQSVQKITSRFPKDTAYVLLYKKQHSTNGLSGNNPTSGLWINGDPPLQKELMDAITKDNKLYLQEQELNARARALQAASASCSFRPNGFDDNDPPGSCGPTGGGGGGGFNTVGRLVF
Summary of the method: as §1

[4] = biological target: T3, USP39 (UniProt Q53GS9)
T3 sequence (whole entry): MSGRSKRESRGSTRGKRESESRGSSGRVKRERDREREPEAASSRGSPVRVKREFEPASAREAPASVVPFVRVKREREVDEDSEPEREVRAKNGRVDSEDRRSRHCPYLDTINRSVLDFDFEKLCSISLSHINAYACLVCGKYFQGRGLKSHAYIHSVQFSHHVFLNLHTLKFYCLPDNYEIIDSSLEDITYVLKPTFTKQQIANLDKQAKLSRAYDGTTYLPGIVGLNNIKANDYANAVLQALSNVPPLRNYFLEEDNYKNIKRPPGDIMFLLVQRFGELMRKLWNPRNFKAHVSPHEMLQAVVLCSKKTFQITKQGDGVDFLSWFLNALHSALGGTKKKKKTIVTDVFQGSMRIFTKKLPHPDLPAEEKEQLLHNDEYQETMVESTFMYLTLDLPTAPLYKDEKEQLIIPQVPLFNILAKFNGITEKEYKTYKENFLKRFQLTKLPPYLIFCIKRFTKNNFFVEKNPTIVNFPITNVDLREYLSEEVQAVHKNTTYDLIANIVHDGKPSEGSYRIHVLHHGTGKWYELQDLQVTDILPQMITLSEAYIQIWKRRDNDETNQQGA
Summary of the method: as §1

[5] = biological target: T4, USP4 (UniProt Q13107)
T4 sequence (whole entry): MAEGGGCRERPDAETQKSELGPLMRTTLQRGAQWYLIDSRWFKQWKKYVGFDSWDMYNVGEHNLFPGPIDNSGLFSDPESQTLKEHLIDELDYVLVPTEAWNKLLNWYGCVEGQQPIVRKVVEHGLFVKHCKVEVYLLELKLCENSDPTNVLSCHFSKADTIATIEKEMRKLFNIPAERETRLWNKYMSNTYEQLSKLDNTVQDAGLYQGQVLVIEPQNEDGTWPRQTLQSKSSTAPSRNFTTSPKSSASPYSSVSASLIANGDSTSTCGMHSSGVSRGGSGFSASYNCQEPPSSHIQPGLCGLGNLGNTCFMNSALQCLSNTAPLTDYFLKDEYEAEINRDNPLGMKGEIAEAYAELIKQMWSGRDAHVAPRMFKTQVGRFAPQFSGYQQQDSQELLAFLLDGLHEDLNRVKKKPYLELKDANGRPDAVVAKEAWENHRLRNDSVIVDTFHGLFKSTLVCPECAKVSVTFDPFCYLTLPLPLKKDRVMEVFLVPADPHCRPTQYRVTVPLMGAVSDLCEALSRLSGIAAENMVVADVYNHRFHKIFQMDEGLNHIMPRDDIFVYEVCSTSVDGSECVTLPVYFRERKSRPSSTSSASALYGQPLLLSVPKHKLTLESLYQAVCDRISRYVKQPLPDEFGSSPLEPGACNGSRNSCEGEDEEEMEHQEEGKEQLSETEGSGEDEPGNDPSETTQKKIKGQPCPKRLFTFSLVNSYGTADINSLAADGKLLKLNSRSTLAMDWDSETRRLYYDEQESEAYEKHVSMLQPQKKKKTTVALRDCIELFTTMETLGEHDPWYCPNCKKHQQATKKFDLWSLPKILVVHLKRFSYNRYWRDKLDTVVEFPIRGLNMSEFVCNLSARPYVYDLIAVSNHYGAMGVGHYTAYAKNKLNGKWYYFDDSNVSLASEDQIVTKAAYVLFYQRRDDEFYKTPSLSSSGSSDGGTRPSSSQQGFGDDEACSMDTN
Summary of the method: as §1

Measured: log2 ratio of Biotin-Ahx-Ub-VS probe labelling

Cc1cccc(N2CCC(NC(=O)CCl)C2=O)c1 (stereo not given)
inactive: [1] 0.0479 | [2] -0.0247 | [3] -0.169 | [4] -0.32 | [5] -0.134
